From PubChem BioAssay AID1159580 (chemical genetic matrix, 2015)
About 2,000 (36%) of roughly 5,500 compounds were called active. Not shown: some 18% with an inconclusive outcome. Cut-off read from the data, not from the text of the source: active = normalized growth mostly below about 0.91 (no sharp cut-off); inconclusive = no clear call, values can overlap the other calls; inactive = mostly above about 0.92. The list shows a part of the results.

Experiment: chemical genetic growth profiling, strain panel (AID 1159580);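 note: tested at 20 µM; growth read once vehicle control cultures reached saturation at 30 °C; 1 = growth at the plate median or of vehicle wells; lower values mean less growth of the strain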
Settings: S. cerevisiae deletion strains, growth OD

Measured: normalized growth

COc1cccc2c(C)cc(=O)[nH]c12
inactive: locus YJL187C, strain SWE1, stronger effect = lower value 0.989 | locus YJR043C, strain POL32, stronger effect = lower value 0.885 | locus YKL068W, stronger effect = lower value 0.951 | locus YKL085W, strain MDH1 (second series), stronger effect = lower value 0.941 | locus YKL085W, strain MDH1, stronger effect = lower value 0.941 | locus YKL160W, strain elf1, stronger effect = lower value 0.944 | locus YKR026C, strain gcn3, stronger effect = lower value 0.972 | locus YKR091W, strain srl3, stronger effect = lower value 0.981 | locus YLL026W, stronger effect = lower value 0.952 | locus YLL041C, strain sdh2, stronger effect = lower value 0.956 | locus YLR027C, strain aat2, stronger effect = lower value 0.955 | locus YLR039C, strain RIC1, stronger effect = lower value 0.697 | locus YLR058C, strain SHM2, stronger effect = lower value 0.94 | locus YLR102C, strain apc9, stronger effect = lower value 0.942 | locus YLR221C, strain rsa3, stronger effect = lower value 0.949 | locus YLR258W, strain gsy2, stronger effect = lower value 0.941 | locus YLR262C, strain YPT6 (second series), stronger effect = lower value 0.887 | locus YLR262C, strain YPT6, stronger effect = lower value 0.732 | locus YLR268W, strain sec22, stronger effect = lower value 0.9 | locus YLR320W, strain mms22, stronger effect = lower value 0.94 | locus YLR342W, strain FKS1 (second series), stronger effect = lower value 0.838 | locus YLR342W, strain FKS1, stronger effect = lower value 0.957 | locus YLR357W, strain rsc2, stronger effect = lower value 0.974 | locus YLR370C, strain arc18, stronger effect = lower value 0.932 | locus YLR384C, strain iki3, stronger effect = lower value 0.981 | locus YML016C, strain PPZ1, stronger effect = lower value 0.958 | locus YML032C, strain rad52, stronger effect = lower value 0.948 | locus YML124C, strain tub3, stronger effect = lower value 0.952 | locus YMR058W, strain fet3, stronger effect = lower value 0.955 | locus YMR078C, strain ctf18, stronger effect = lower value 0.937 | locus YMR125W, strain sto1, stronger effect = lower value 0.959 | locus YMR129W, stronger effect = lower value 0.958 | locus YMR205C, strain PFK2, stronger effect = lower value 0.958 | locus YMR223W, strain ubp8, stronger effect = lower value 0.942 | locus YMR231W, strain pep5, stronger effect = lower value 1 | locus YMR307W, strain GAS1, stronger effect = lower value 0.974 | locus YNL067W, strain RPL9B, stronger effect = lower value 0.875 | locus YNL209W, strain ssb2, stronger effect = lower value 0.991 | locus YNL248C, strain rpa49, stronger effect = lower value 0.968 | locus YNL250W, strain rad50, stronger effect = lower value 0.925 | locus YNL271C, strain bni1, stronger effect = lower value 0.955 | locus YNL298W, strain CLA4, stronger effect = lower value 0.978 | locus YNL307C, strain MCK1, stronger effect = lower value 0.91 | locus YNL322C, strain KRE1 (second series), stronger effect = lower value 0.977 | locus YNL322C, strain KRE1, stronger effect = lower value 0.971 | locus YNR049C, strain mso1, stronger effect = lower value 0.97 | locus YNR052C, strain pop2, stronger effect = lower value 0.986 | locus YOL012C, strain htz1 1.3 | locus YOL147C, strain pex11, stronger effect = lower value 0.945 | locus YOR001W, strain rrp6, stronger effect = lower value 0.954 | locus YOR061W, strain CKA2, stronger effect = lower value 0.965 | locus YOR069W, strain VPS5, stronger effect = lower value 0.965 | locus YOR070C, strain gyp1, stronger effect = lower value 0.965 | locus YOR080W, strain dia2, stronger effect = lower value 0.983 | locus YOR083W, strain WHI5, stronger effect = lower value 0.929 | locus YOR106W, strain vam3, stronger effect = lower value 0.938 | locus YOR136W, strain idh2, stronger effect = lower value 0.951 | locus YOR144C, strain elg1, stronger effect = lower value 0.964 | locus YOR265W, strain rbl2, stronger effect = lower value 0.966 | locus YOR290C, strain snf2, stronger effect = lower value 0.891 | locus YOR316C, strain cot1, stronger effect = lower value 0.937 | locus YPL051W, strain arl3, stronger effect = lower value 0.938 | locus YPL055C, strain LGE1, stronger effect = lower value 0.775 | locus YPL078C, strain atp4, stronger effect = lower value 0.896 | locus YPL106C, strain sse1, stronger effect = lower value 0.898 | locus YPL240C, strain hsp82, stronger effect = lower value 0.959 | locus YPL241C, strain CIN2, stronger effect = lower value 0.958 | locus YPR119W, strain clb2, stronger effect = lower value 0.937 | locus YPR141C, strain kar3, stronger effect = lower value 0.953 | locus YPR163C, strain tif3, stronger effect = lower value 0.933 | locus YPR167C, strain met16, stronger effect = lower value 0.959
active: locus YKL009W, strain mrt4, stronger effect = lower value 0.874 | locus YKR001C, strain vps1, stronger effect = lower value 0.802 | locus YLL001W, strain dnm1, stronger effect = lower value 0.893 | locus YLR330W, strain CHS5, stronger effect = lower value 0.896 | locus YLR371W, strain rom2, stronger effect = lower value 0.89 | locus YLR418C, strain cdc73, stronger effect = lower value 0.715 | locus YML120C, strain ndi1, stronger effect = lower value 0.911 | locus YMR263W, strain SAP30, stronger effect = lower value 0.855 | locus YNL071W, strain lat1, stronger effect = lower value 0.897 | locus YNL233W, strain BNI4, stronger effect = lower value 0.827 | locus YOL006C, strain TOP1, stronger effect = lower value 0.511 | locus YOR184W, strain ser1, stronger effect = lower value 0.847 | locus YOR270C, strain vph1, stronger effect = lower value 0.714 | strain wtn01, stronger effect = lower value 0.881
